# Screens deposited in PubChem by several laboratories.
# SSB-PriA inh – blocks PriA binding to SSB C-terminal tail. AlphaScreen SSBct-PriA binding, biotinylated peptide. inhibition, % at 33 µM. hit rate 0.6% among 430,000. AID 1272365; in the data active means inhibition mostly above about 37%, no sharp cut-off; inactive means mostly below about 20%;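 further: plate controls were negative control peptide for no effect and reference peptide for full effect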
# TcdB GH inh – TcdB glycohydrolase inhibition | inhibition, % at 9.99 µM | TcdB glycohydrolase enzymatic assay, plate reader | hit rate 0.24% among 350,000 | P18177; in the data active means inhibition above about 10%
# Target sequence (P18177 whole entry, looked up): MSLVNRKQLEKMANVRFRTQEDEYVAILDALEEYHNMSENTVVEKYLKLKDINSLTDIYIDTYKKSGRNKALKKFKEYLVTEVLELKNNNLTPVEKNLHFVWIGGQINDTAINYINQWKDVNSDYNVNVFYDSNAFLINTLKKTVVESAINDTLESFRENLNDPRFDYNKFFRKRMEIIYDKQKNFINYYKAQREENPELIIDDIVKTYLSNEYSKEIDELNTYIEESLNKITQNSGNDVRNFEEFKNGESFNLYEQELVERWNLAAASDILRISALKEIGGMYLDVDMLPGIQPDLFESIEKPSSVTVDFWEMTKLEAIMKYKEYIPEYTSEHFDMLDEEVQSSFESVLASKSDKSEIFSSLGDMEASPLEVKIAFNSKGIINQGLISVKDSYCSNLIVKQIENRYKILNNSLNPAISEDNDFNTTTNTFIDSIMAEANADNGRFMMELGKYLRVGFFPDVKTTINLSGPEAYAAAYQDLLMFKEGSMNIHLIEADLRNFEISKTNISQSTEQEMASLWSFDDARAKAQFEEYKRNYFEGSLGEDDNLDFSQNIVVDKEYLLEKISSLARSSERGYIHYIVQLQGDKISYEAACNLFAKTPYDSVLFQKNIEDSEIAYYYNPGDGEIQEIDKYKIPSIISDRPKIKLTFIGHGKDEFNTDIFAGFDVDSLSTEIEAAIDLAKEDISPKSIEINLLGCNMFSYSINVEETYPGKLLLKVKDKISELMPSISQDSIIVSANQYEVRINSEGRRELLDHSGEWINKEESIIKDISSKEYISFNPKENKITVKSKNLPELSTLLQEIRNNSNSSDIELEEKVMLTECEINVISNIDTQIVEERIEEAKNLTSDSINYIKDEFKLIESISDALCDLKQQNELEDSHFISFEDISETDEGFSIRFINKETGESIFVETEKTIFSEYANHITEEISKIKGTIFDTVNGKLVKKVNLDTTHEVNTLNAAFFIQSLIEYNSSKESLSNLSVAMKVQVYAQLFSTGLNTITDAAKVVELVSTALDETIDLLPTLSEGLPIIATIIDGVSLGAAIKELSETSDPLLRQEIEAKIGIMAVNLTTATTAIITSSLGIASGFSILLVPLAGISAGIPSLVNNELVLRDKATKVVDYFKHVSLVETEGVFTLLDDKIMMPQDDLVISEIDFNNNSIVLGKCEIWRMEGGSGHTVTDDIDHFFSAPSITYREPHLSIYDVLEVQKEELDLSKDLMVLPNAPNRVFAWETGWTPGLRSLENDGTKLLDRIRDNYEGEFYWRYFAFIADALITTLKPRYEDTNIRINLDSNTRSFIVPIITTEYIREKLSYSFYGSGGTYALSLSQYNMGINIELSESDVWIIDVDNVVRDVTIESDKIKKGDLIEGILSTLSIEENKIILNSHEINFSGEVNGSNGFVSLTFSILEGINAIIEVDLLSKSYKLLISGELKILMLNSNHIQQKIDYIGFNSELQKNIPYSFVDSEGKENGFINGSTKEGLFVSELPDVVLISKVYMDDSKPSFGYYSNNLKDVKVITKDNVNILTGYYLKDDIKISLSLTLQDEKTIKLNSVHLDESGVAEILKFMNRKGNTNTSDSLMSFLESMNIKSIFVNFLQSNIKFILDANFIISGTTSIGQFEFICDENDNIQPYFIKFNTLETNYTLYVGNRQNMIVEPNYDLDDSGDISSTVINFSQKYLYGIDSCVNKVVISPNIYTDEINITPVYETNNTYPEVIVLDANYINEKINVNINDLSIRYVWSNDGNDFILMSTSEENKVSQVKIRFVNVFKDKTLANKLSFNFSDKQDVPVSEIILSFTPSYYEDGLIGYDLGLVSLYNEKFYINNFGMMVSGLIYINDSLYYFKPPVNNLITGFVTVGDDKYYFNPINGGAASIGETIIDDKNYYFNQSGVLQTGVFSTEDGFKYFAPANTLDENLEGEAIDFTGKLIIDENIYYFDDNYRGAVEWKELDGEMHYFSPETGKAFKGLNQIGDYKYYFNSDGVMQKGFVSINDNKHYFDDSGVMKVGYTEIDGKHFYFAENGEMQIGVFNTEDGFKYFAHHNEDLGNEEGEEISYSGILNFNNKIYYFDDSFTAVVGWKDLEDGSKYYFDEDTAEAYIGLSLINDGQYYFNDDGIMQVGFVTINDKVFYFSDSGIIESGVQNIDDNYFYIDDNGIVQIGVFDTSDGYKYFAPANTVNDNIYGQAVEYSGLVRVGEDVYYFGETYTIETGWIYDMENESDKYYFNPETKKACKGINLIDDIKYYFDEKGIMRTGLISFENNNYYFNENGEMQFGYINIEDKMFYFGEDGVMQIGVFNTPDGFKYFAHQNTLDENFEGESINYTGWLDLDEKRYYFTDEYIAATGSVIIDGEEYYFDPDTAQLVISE
# FadD28 binding – M. tuberculosis FadD28 bisubstrate binding inhibition. inhibition, % at 12.5 µM. FadD28 bisubstrate probe binding, fluorescence polarization. AID 588549. hit rate 0.22% among 360,000; in the data active means inhibition above about 8.5%, passing the limit was not always enough
# Mtb hypoxia rep – reduces hypoxia-regulated biosensor signal in M. tuberculosis. hit rate 0.1% among 300,000. AID 1159583. M. tuberculosis hypoxia-regulated fluorescent reporter, fluorescence. fluorescence inhibition, % (test concentration not listed); in the data active means fluorescence inhibition mostly above about 23%, no sharp cut-off; inactive means mostly below about 17%
# Mtb BioA inh – blocks M. tuberculosis BioA enzyme activity; purified M. tuberculosis BioA enzyme, plate reader; inhibition, % at 9.99 µM; hit rate 0.096% among 360,000; AID 602481; in the data active means inhibition above about 40%
# PrP 5UTR inh – inhibition of PrP 5' UTR reporter expression; cell-based PrP 5' UTR mRNA reporter, plate reader; inhibition, % (test concentration not listed); AID 488862; hit rate 0.35% among 340,000; in the data active means inhibition above about 52%; further: 0 = median of the neutral control wells
# An asterisk follows results filed as active; nt = no result given. Rows were chosen to be rich in hits. Some 1% of all compounds tested hit in one or more screens of this group.
SMILES,SSB-PriA inh,TcdB GH inh,FadD28 binding,Mtb hypoxia rep,Mtb BioA inh,PrP 5UTR inh
CC1(C)CC(=O)C2=C(C1)NC1=C(C(=O)c3ccccc31)C2c1ccc(O)cc1 (stereo unspecified),49.5*,nt,2.5,-1.0,nt,-0.1
CC1CCN(C(=O)c2[nH]cnc2C(=O)NC(C)C(=O)OCc2ccccc2)CC1 (stereo unspecified),nt,nt,nt,-9.3,nt,nt
CC(=O)N1CCN(c2ccc(S(C)(=O)=O)cc2[N+](=O)[O-])CC1,-7.2,10.9*,-3.3,15.4,9.5,-21.3
CCCCNC1=CC(=O)C(=O)c2ccccc21,-12.5,0.2,0.6,8.5,nt,-32.1
CC(=O)Nc1ccc(C2=NNC(=Nc3cccc(S(=O)(=O)N(C)C)c3)SC2)cc1,53.1*,nt,0.3,10.0,nt,2.6
COC(=O)c1ccc(Oc2nc(N3CCCCC3)nc(N3CCOCC3)n2)cc1,-10.2,nt,-2.4,4.4,-0.5,-21.4
CCn1nnc2c(N3CC(C(=O)NC4CCSC4=O)C3)ncnc21 (stereo unspecified),7.0,nt,nt,nt,nt,nt
O=C(C[n+]1ccccc1)NN=Cc1cc(Br)cc(Br)c1O,57.1*,nt,nt,21.2,nt,nt
O=c1c(NCc2ccc(F)cc2)nccn1-c1ccc(Br)cc1,-2.0,nt,nt,nt,nt,nt
c1ccc(-c2nnc(-c3ccco3)c(-c3ccco3)n2)nc1,114.5*,nt,nt,nt,nt,nt
Fc1ccc(CN2CCN(c3ncccn3)CC2)cc1,10.5,nt,-1.2,5.1,-1.5,-7.6
COc1ccc(N2CCN(C(=O)COC(=O)c3ccc(Cl)nc3)CC2)cc1,-10.9,1.0,1.0,5.8,-5.1,2.4
O=C(OCC#CCSc1nnc(-c2cccc3ccccc23)o1)c1ccc(Cl)cc1,-27.0,-0.2,-2.1,nt,-2.6,-9.5
O=C1CN(C(=O)c2ccccc2[N+](=O)[O-])C(c2ccccc2)c2cc(Br)ccc2N1 (stereo unspecified),3.1,1.6,-1.1,-2.5,1.3,-9.8
Cc1ccc(S(=O)(=O)N2CCC(c3nc(-c4ccccc4Cl)no3)CC2)cc1,-13.0,nt,nt,nt,nt,nt
CCOC(=O)c1nnn(-c2nonc2N)c1-c1ccc(F)cc1,-7.9,12.0*,-0.9,nt,-1.0,-9.8
CSCCC(NC(=O)c1ccccc1)C(=O)OCC(=O)N(C)CCC#N (stereo unspecified),-0.2,0.3,-1.5,13.8,nt,-0.1
Cc1ccc2c(c1)-c1c(cnn1CC(=O)NC(C)CCc1ccco1)CO2 (stereo unspecified),-11.8,10.8*,-1.8,9.7,-7.0,-4.0
CCCN1CCCc2cc(CCNC(=O)c3ccccc3F)ccc21,67.8*,nt,nt,nt,nt,nt
COc1ccc(-n2nnnc2C(C2CC2)N2CCC3(CC2)C(=O)NCN3c2ccccc2)cc1 (stereo unspecified),nt,-0.4,-0.5,nt,0.0,nt
O=C(CCn1cnc(-c2ccccc2)c1-c1ccccc1)N/N=C\c1ccco1,48.0*,nt,nt,nt,nt,nt
O=C(c1ccco1)N1CCN(C(=O)C2CCCN(S(=O)(=O)Cc3ccccc3)C2)CC1 (stereo unspecified),1.2,nt,-0.3,nt,-2.5,-16.6
CS(=O)(=O)c1ccc2nc(NC(=O)c3ccc(NS(=O)(=O)c4ccc(F)c(F)c4)cc3)sc2c1,-11.2,1.6,1.6,3.7,-1.4,-13.2
O=C(Nc1cc([N+](=O)[O-])ccc1O)c1ccc2c(c1)C(=O)N(Cc1ccco1)C2=O,6.3,-2.1,12.0*,3.9,1.4,-12.3
O=C(NCCC1=CCCCC1)C(=O)NC[C@@](O)(c1ccccc1)C1CC1,7.0,nt,nt,nt,nt,nt
SMILES,SSB-PriA inh,TcdB GH inh,FadD28 binding,Mtb hypoxia rep,Mtb BioA inh,PrP 5UTR inh
CC1CC(C)CN(c2nc3c(c(=O)n(C)c(=O)n3C)n2CCSc2ncccn2)C1 (stereo unspecified),6.5,-0.1,-1.9,1.4,-0.2,-4.9
Cc1ccc2c(c1)C1CN(C)CCC1N2Sc1ccccc1[N+](=O)[O-] (stereo unspecified),55.2*,1.4,-3.8,nt,nt,-18.7
CCc1ccc(/C=C/C(=O)C2C(=O)c3ccccc3C2=O)cc1,4.4,nt,13.4*,3.6,nt,18.3
COC(=O)c1c(NC(=O)c2ccc(Cl)cc2)sc2c1CCN(C(C)C)C2,-17.0,nt,nt,nt,nt,nt
CSc1nccc(-c2nn(-c3ccc(C)cc3)ccc2=O)n1,77.3*,nt,-3.4,nt,1.0,-5.3
CCC(C)c1ccc(NC(=S)NCc2cccs2)cc1 (stereo unspecified),-11.5,nt,7.2,8.0,-0.3,-18.6
CC(C)=CCOc1c2occc2cc2ccc(=O)oc12,-15.8,13.5*,-2.2,8.5,1.1,-3.2
O=C(NCCN1CCN(C(=O)c2cc3ccccc3oc2=O)CC1)c1cc2ccccc2oc1=O,94.2*,nt,-0.5,12.2,-0.5,3.9
O=C(NCCC1CCCCN1S(=O)(=O)c1ccc(Cl)cc1)C(=O)NCCN1CCOCC1 (stereo unspecified),-15.0,1.5,0.5,nt,-4.6,-9.7
COc1ccc(NC(=O)c2c(-c3c(F)cccc3Cl)noc2C)cc1[N+](=O)[O-],66.0*,nt,nt,nt,nt,nt
CCC(=O)Nc1nc(-c2ccccn2)cs1,18.0,nt,nt,nt,nt,nt
CC(=O)N1CCC(CN2CCCC2)CC1,38.0*,nt,nt,nt,nt,nt
CCc1ccc(OC)c(S(=O)(=O)Nc2ccc3c(c2)N(CCC(C)C)C(=O)C(C)(C)CO3)c1,-17.0,nt,nt,nt,nt,nt
CC(=O)c1ccc(C(=O)N(CCn2cccn2)c2nc3c(C)cc(C)cc3s2)cc1,-5.0,nt,nt,nt,nt,nt
O=C1C(=C(c2ccccc2)c2ccccc2)Nc2ccccc21,42.4*,nt,0.1,15.3,4.9,-13.5
COc1ccc(NC(=O)CSc2n[nH]c(-c3ccncc3)n2)cc1Cl,-10.1,1.2,0.5,2.9,2.9,-12.5
Cc1ccsc1C=Nn1c(-c2ccccn2)n[nH]c1=S,88.0*,nt,nt,0.5,nt,nt
CC(=O)N1c2ccccc2N=C(c2ccc(C(F)(F)F)cc2)C1C(=O)NC(C)C (stereo unspecified),nt,-7.0,nt,nt,nt,nt
Nc1nc(CCOc2ccc(F)cc2)cs1,3.5,11.1*,-1.6,-3.4,nt,-68.8
COc1cccc(C(=O)Nc2cc(NC(=O)c3cccs3)ccc2C)c1,-4.0,2.2,-4.5,-4.1,2.7,-20.9
COc1ccc(-n2c(-c3ccc(F)cc3)cnc2SCC(=O)NCc2ccco2)cc1,49.3*,nt,-1.6,2.6,nt,-34.0
O=C1CCN(Cc2ccc([N+](=O)[O-])cc2)CCN1C(CO)c1ccccc1 (stereo unspecified),nt,nt,nt,-5.6,nt,nt
O=C(Nc1ccc(O)cc1)C1CCCN1S(=O)(=O)c1ccc(F)cc1 (stereo unspecified),6.1,10.2*,0.4,nt,-2.4,2.8
O=C(Nc1cc(C(F)(F)F)ccc1Cl)c1cccc(Oc2ccccn2)c1,-68.0,nt,nt,nt,nt,nt
COC1=CC(=O)C(O)=C(CCCCCCC/C=C/CCCCCCCC2=C(O)C(=O)C=C(OC)C2=O)C1=O,nt,nt,21.7*,nt,2.4,-17.7
O=C(Nc1ccc2c(c1)N(S(=O)(=O)c1cccs1)CCC2)c1ccccc1C(F)(F)F,-1.0,nt,nt,nt,nt,nt
O=[N+]([O-])c1cc(F)c(N2CCc3ccccc3C2)cc1N1CCOCC1,75.3*,nt,nt,nt,nt,nt
